About 79,000 compounds went through this panel and 15% of them were active in at least one assay; those are over-represented in the sample as a whole. Rule as the data show it: active = growth inhibition above about 70%; inactive = the rest. Where a SMILES comes first, the peptide text is derived from it. [ ]: non-standard residue; d: D form. The star is where a group is joined. ξ: configuration not given here. Boc = CC(C)(C)OC(=O)*; ξV = CC(C)C(N)C(=O)O; OBn = c1ccc(CO*)cc1
How the values were obtained:
[1] = NCI Yeast Anticancer Drug Screen. Data for the rad50 strain (AID 155);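 also: 0% = growth of vehicle-only cultures of the same strain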; details: S. cerevisiae rad50 strain growth inhibition; at 50.0 µM; hits give high values
Method in brief: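 Inhibition values express reduced yeast growth in compound-treated cultures relative to vehicle-treated controls.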

[2] = NCI Yeast Anticancer Drug Screen. Data for the mec2-1 strain (AID 157); details: S. cerevisiae mec2-1 strain, at 50.0 µM, hits give high values
Method in brief: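 Mutant yeast (mec2-1) grown with compound; growth inhibition relative to vehicle control reported.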

[3] = NCI Yeast Anticancer Drug Screen. Data for the sgs1 mgt1 strain (AID 161);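 also: 0% = growth of cultures given vehicle only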; details: S. cerevisiae sgs1 mgt1 strain, at 50.0 µM, hits give high values
Method in brief: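 Yeast cells carrying a defined DNA-repair defect were exposed to test compounds. Growth inhibition was measured relative to vehicle-treated controls.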

[4] = NCI Yeast Anticancer Drug Screen. Data for the cln2 rad14 strain (AID 165);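 also: 0% = growth equal to vehicle treated cultures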; details: S. cerevisiae cln2 rad14 strain, at 50.0 µM, hits give high values
Method in brief: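 Readout is yeast growth inhibition versus vehicle-treated controls, using a strain with cln2 and rad14 alterations exposed to compound.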

[5] = NCI Yeast Anticancer Drug Screen. Data for the bub3 strain (AID 167); details: S. cerevisiae bub3 mutant strain, at 50.0 µM, hits give high values
Method in brief: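 Steps: expose the mutant yeast strain to compound; grow alongside vehicle-treated cultures; measure growth; express inhibition against the vehicle cultures.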

[6] = NCI Yeast Anticancer Drug Screen. Data for the mlh1 rad18 strain (AID 175); details: S. cerevisiae mlh1 rad18 strain growth inhibition; at 50.0 µM; hits give high values
Method in brief: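 Genetically defined yeast (DNA repair-deficient) exposed to compounds; growth inhibition determined relative to vehicle.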

Measured: growth inhibition

CC(=O)O/N=C1\C=Cc2c(no[n+]2[O-])C1=O
inactive: [1] -8.9% | [2] -20.3% | [3] -0.7% | [4] 12.1% | [5] -12.5% | [6] -5.35%

CCCc1cc(=O)oc2c3c(cc(OC(C)C)c12)O[C@H](C)[C@H](C)[C@@H]3O
inactive: [1] 3.55% | [2] 0.15% | [3] -10.8% | [4] -1.45% | [5] -7.6% | [6] 18.8%

N#Cc1c(/C=C/c2ccccc2)c2c([nH]c1=S)CCCCC2
inactive: [1] 0.35% | [2] -17.5% | [3] 16.1% | [4] 26.8% | [5] 16.9% | [6] 19.1%

COC(=O)CCCCCCCCCCC1C=CCC1 (configuration not stated)
inactive: [1] -3.5% | [2] -23% | [3] 11.4% | [4] 9.8% | [5] -3.45% | [6] 0.5%

CC(=O)NCc1cc(C)c(CBr)cc1CBr
inactive: [1] -1.95% | [2] -10.8% | [3] -3.6% | [4] 7.2% | [5] 7.1% | [6] 10.1%

ClC(=Nc1ccccc1)c1cc(Cl)ccn1
inactive: [1] 18.1% | [2] -1.8% | [3] 8.3% | [4] -12.4% | [5] 50% | [6] 8.15%

CCC(C(=O)c1ccccc1)C1(C(=O)OC)NC(=S)NC(=O)C1C#N (configuration not stated)
inactive: [1] 3.25% | [2] -2.85% | [3] -2.55% | [4] -17.9% | [5] -8.05% | [6] 4%

CC(C)C(NC(=O)OC(C)(C)C)C(=O)NCC(=O)OCc1ccccc1 (configuration not stated) (Boc-[ξV]-Gly-OBn)
inactive: [1] -37.9% | [2] -36% | [3] 12.2% | [4] -3.3% | [5] -8.6% | [6] -21.6%

CS(=O)(=O)OC1CCCSc2ccccc21 (configuration not stated)
inactive: [1] 8.8% | [2] 2% | [3] -14.4% | [4] -8.2% | [5] 16.7% | [6] -25.4%

Nc1nc(CCC(=O)O)cs1
inactive: [1] -6.85% | [2] -14.4% | [3] 4.9% | [4] -24.1% | [5] -1.45% | [6] -18.7%

CCOC(=O)CC[Si](CC)(CC)CC
inactive: [1] 0.25% | [2] -13.8% | [3] 1.7% | [4] -28.5% | [5] -15.3% | [6] -1.45%

O=C1OCC2C(=O)N3Cc4cc5ccccc5nc4C3CC12 (configuration not stated)
inactive: [1] 11.9% | [2] 10.2% | [3] -2.5% | [4] 8.85% | [5] -15.8% | [6] 9.55%

O=S(=O)(c1ccccc1)c1cccc2c[n+]3ccccc3cc12
inactive: [1] 34.6% | [2] 9.35% | [3] 39.2% | [4] 24.6% | [5] 22.5% | [6] 24.9%

CC(=O)NC1=N/C(=C\c2ccc(Cl)cc2)C(=O)N1/C=C1\C(=O)Oc2ccccc2C1=O
inactive: [1] 50% | [2] 13.9% | [3] 24.9% | [4] 26% | [5] 49.7% | [6] 41.9%

NC(CCCCC1CCCCC1)C(=O)O (configuration not stated)
inactive: [1] -5.75% | [2] -29.4% | [3] -18.1% | [4] -37.4% | [5] -28.4% | [6] -2.95%

NCCCCC(NC(=O)C(N)Cc1cnc[nH]1)C(=O)O (stereo not drawn) (H-His-Lys-OH; configuration not given here)
inactive: [1] 4.1% | [2] -5.75% | [3] -4% | [4] 13.3% | [5] 7.55% | [6] -12.2%

O=c1[nH]c(=O)n(C2CC(O)C(CO)O2)cc1Cl (configuration not stated)
inactive: [1] 0.75% | [2] -11.1% | [3] 2.9% | [4] 11.8% | [5] 1.45% | [6] 2.25%

COC1C(=O)c2ccccc2N1C(C)=O (configuration not stated)
inactive: [1] 7.85% | [2] -2.25% | [3] -7.6% | [4] -18.2% | [5] -6.85% | [6] 1.15%

NC(=S)N/N=C/c1cccc(CC(O)(C(F)(F)F)C(F)(F)F)n1
inactive: [1] 2.6% | [2] 7.1% | [3] 3.7% | [4] -28.4% | [5] -2.1% | [6] 24%

COC(=O)c1nc(N)nc(C(=O)OC)c1C(=O)C(C)C
inactive: [1] 5.4% | [2] -10.7% | [3] -24.9% | [4] -13.4% | [5] -29% | [6] -1%

CSC(/C=C/c1ccccc1)=Nc1ccccc1
inactive: [1] 3.2% | [2] 11.9% | [3] -0.9% | [4] -21.6% | [5] 23.6% | [6] 15%

c1cc(N2CCOCC2)ccc1Cc1ccc(N2CCOCC2)cc1
inactive: [1] -13.2% | [2] 0.9% | [3] -4.1% | [4] 0.45% | [5] -17.6% | [6] -13.1%

CCn1c2ccc([N+](=O)[O-])cc2c2c([N+](=O)[O-])c(NC=O)ccc21
inactive: [1] 12.2% | [2] 15.2% | [3] -4.55% | [4] 17.6% | [5] 13.8% | [6] 28.2%

CC1(C)OC2OC(COC(=O)c3ccccc3)C(N3C(=O)c4ccccc4C3=O)C2O1 (configuration not stated)
inactive: [1] 58.2% | [2] 9% | [3] 64.1% | [4] 30.1% | [5] 40.4% | [6] 49%

CCc1cc(Cl)c(O)c(Cl)c1
inactive: [1] 4.2% | [2] 18.2% | [3] 6.2% | [4] -0.15% | [5] 17.5% | [6] 19%

COc1cccc2c1CCC(=O)C2C (configuration not stated)
inactive: [1] 35.1% | [2] -0.9% | [3] 14.3% | [4] -5.45% | [5] 13.6% | [6] 22.9%

COC(=O)C1C2CC3c4[nH]c5cc(OC)ccc5c4CCN3CC2CC(OC(=O)CCc2cc(OC)c(OC)c(OC)c2)C1OC (configuration not stated)
inactive: [1] -3.35% | [2] -0.2% | [3] 4.25% | [4] 13.4% | [5] 14.7% | [6] 9.85%

ClCc1ccc(CCc2ccc(CCl)cc2)cc1
inactive: [1] 17.9% | [2] -17.9% | [3] 22.6% | [4] -44.9% | [5] 16.3% | [6] 8.15%

COc1ccccc1C(=O)C1OC1c1ccc(Cl)cc1Cl (configuration not stated)
inactive: [1] 19.1% | [2] -9.7% | [3] -6.9% | [4] -32% | [5] 6.85% | [6] 5.05%

CNCCC(C(=O)O)c1ccccc1 (configuration not stated)
inactive: [1] -12.1% | [2] -7.25% | [3] 9.15% | [4] -28.2% | [5] -2.6% | [6] 9.1%

OC1CC/C=C\CC/C=C/CCC1O (configuration not stated)
inactive: [1] -5.75% | [2] 6.45% | [3] 0.5% | [4] 24.1% | [5] 3.8% | [6] 0.55%

Nc1c(Br)cc(Br)cc1-c1cc(Br)cc(Br)c1N
inactive: [1] 3.65% | [2] 17% | [3] 10.4% | [4] 5.3% | [5] 13.4% | [6] 24.4%

CCN(CC)CC[n+]1ccc2c(C)c3[nH]c4ccccc4c3c(C)c2c1
inactive: [1] 37.8% | [2] -2.65% | [3] -4.1% | [4] 3.3% | [5] 31.3% | [6] 15.9%

O=C1NC(=S)NC(=O)C1=Cc1ccccc1OCc1ccccc1
inactive: [1] -19.4% | [2] -16.1% | [3] -0.55% | [4] -50.6% | [5] 1.6% | [6] -16.6%

CC(C)(C)OC(=O)NC(Cc1ccccc1)C(=O)OCN1C(=O)C2C3C=CC(C2C1=O)C1C2C(=O)N(COC(=O)C(Cc4ccccc4)NC(=O)OC(C)(C)C)C(=O)C2C31 (configuration not stated)
inactive: [1] 26.8% | [2] -4.1% | [3] -0.5% | [4] -6.55% | [5] 8.25% | [6] 20.4%

Brc1cncc(Br)c1
inactive: [1] 31.9% | [2] -9.35% | [3] -13.3% | [4] -2.1% | [5] -12.2% | [6] 1.4%

CCC(=O)Nc1ccccc1-c1ccccc1
inactive: [1] 25.6% | [2] 19% | [3] 16.9% | [4] 7.6% | [5] -1.8% | [6] 2.5%

N#CC(Nc1ccccc1)c1ccc(C(C#N)Nc2ccccc2)cc1 (configuration not stated)
inactive: [1] 3.2% | [2] 8.2% | [3] -45.2% | [4] -21.1% | [6] -34.2%

— PubChem BioAssay (NCI)
